Laboratory results reported in ChEMBL document CHEMBL3988442, “University of Dundee, Small-Polar-MMV Screening Library” (2021).

Columns and labels:
[1] = molecular target: T1, Aspartate--tRNA(Asp/Asn) ligase (Mycobacterium tuberculosis (strain ATCC 25618 / H37Rv)) (UniProt P9WFW3); assay: Assay for Asp RNA synthetase-1 from Mycobacterium tuberculosis; format: functional; set-up: scale not given: direction of the effect not stated beside the values; conditions: 30 µM; note: in the data most compounds retested in dose-response had high values
T1 sequence (whole entry): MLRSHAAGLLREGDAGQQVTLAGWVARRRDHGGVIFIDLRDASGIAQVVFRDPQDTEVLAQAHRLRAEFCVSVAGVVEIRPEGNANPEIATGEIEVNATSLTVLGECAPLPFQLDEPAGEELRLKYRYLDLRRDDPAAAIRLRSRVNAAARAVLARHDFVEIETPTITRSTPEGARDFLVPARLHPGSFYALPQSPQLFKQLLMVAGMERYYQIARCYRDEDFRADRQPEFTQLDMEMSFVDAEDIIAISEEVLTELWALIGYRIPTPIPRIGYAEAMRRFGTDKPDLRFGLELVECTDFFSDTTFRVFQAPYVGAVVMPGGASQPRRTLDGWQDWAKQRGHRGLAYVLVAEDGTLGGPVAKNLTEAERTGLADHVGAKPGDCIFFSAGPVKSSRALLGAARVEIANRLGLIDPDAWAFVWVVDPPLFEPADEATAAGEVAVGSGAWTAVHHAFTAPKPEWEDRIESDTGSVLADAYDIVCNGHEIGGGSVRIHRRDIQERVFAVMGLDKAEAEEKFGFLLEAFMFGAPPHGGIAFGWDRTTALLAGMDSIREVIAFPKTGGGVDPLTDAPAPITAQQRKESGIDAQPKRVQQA

[2] = molecular target: Shiga toxin 2 (Escherichia coli O157:H7) (UniProt P09385+P09386); assay: E. coli 0.157:H7 Shiga Toxin SOP - stx2 screening assay; format: functional; set-up: scale not given: direction of the effect not stated beside the values; conditions: 30 µM

Compound | Percent Effect [1] [%] | Percent Effect [2] [%]
Cc1cccc(Cn2c3c(ccc2=O)CCN(Cc2ccoc2)CC3)n1 | 2.51 | 2.55
CC(C)N(C)Cc1cnc2n1CCN(CCc1ccccc1)C2 | 0.605 | -27.2
CCc1noc(C(C)N2CCOCC2)n1 (stereo not given) | -10.8 | 6.48
N#CCCN(C(=O)CN1CCCC1C1CCCCC1)c1ccccc1 (stereo not given) | 8.01 | -20.8
N#Cc1ccnc(N2CCN(C(=O)NC3CCS(=O)(=O)C3)CC2)c1 (stereo not given) | -2.74 | 8.29
CN(C)C(=O)CN1CCC2(CCCN(Cc3cccn3C)C2)C1=O (stereo not given) | 2.49 | -13.9
COCC1CC2(CCN(C(=O)c3occc3C)CC2)CO1 (stereo not given) | 2.64 | -0.429
COc1ccc(F)cc1C(C)NC(=O)Cn1ccc(=O)n(C)c1=O (stereo not given) | 0.602 | -12.8
CO[C@H]1CCN(c2ncccn2)[C@H]1Cc1ccccc1 | 1.75 | -19.4
COCC1c2nnn(CC3CC3)c2CCN1C(=O)c1ccnnc1 (stereo not given) | -4.7 | -8.58
COc1ccc(OC)c(C2CCN(Cc3nc(C)n4ccccc34)C2)c1 (stereo not given) | -1.14 | 10.1
Cc1[nH]/c(=N\C(=O)c2csc(NCC(C)C)n2)sc1C | 0.43 | 12
CC(=O)N1CCC2(CC1)CC[C@@]1(C(=O)N(C)C)CN(S(C)(=O)=O)C[C@@H]21 | -1.99 | -10.1
CC(CNCc1ccc(Cl)c(Cl)c1)Oc1ccccn1 (stereo not given) | -0.523 | -59.8
CC(NC(=O)NCCCn1cncn1)c1ccc2c(c1)OCCO2 (stereo not given) | 0.175 | 17.4
CN(C)C(=O)N1CCN(C(=O)CCc2ccccc2)[C@H]2CS(=O)(=O)C[C@H]21 | 3.33 | -13.3
CCSCC(C)NCc1nncn1C1CCCCC1 (stereo not given) | 1.39 | 13.1
Cc1cc(NC(=O)CN2CCOC(Cn3cccn3)C2)n(C)n1 (stereo not given) | -3.92 | -12.8
CN(C)S(=O)(=O)N1C[C@@H]2CC[C@H](C1)N(Cc1ccc3nsnc3c1)C2 | -2.42 | -1.59
COCCn1c2c(ccc1=O)CC(NS(C)(=O)=O)CC2 (stereo not given) | 2.72 | -20.6
O=C(c1n[nH]c2c1CCN(Cc1nccs1)C2)N1CCCC1 | -0.578 | -3.88
COCc1nc(C(=O)N2CCCC2c2c(C)nn(C)c2C)cs1 (stereo not given) | -5.87 | -13.6
COc1ccc(C(C)NC(=O)Cn2ccc(=O)n(C)c2=O)cc1OC (stereo not given) | 2.15 | -8.59
CS(=O)(=O)N1CCc2nc(NC(=O)Nc3c(F)cccc3F)sc2C1 | -4.11 | 4.52
COc1ccc(C(=O)NS(=O)(=O)c2ccc(C#N)cc2C(F)(F)F)cc1 | -0.26 | 8.91

Compound | Percent Effect [1] [%] | Percent Effect [2] [%]
CCn1cc(NC(=O)NCC(O)CN2CCCCC2)cn1 (stereo not given) | -0.173 | 21.2
Cn1ccc(CN2CCC(OCCc3ccccc3)CC2)cc1=O | 2.67 | 8.32
CN(C)S(=O)(=O)c1ccc(CN2CCCC2CO)o1 (stereo not given) | -0.169 | 24
COc1ccc(CNCc2ccc(N3CCCCC3)nc2)cc1OC | 1.06 | -82.1
COc1cccc(CN2C[C@@H]3COC[C@]3(COCc3ccncc3)C2)c1 | 2.95 | 5.94
CC(C(=O)NCc1ccc(-n2cncn2)nc1)n1ccnc1 (stereo not given) | 5.56 | 19.8
Cc1nc(C)n(CC2CCCN(Cc3nc(C4CC4)no3)C2)n1 (stereo not given) | 4.92 | 7.13
O=C(c1ccc(=O)[nH]n1)N1CC(c2nc(Cc3ccccc3)no2)C1 | -0.546 | -7.29
CC1CCN(Cn2nc(-c3ccc(F)cc3)oc2=O)CC1 | -0.789 | -14.8
CCc1noc(C)c1C(=O)N1CCCC1Cn1nc(C)cc1C (stereo not given) | 0.674 | 27.6
Cn1cc(Br)c(=O)c(NS(=O)(=O)c2ccc(F)cc2)c1 | -2.87 | -1.63
Cc1nn(CC(C)C)c(N(C)C)c1CNCc1cc2ccccc2[nH]1 | -2.12 | 31.1
CC(C)c1n[nH]c(C2CN(Cc3nnc(C4CC4)o3)CCO2)n1 (stereo not given) | -2.26 | 0.109
Cc1cc(NC(=O)C(c2cccc(F)c2)N2CCOCC2)ccn1 (stereo not given) | 5 | -6.3
CCOCC(O)CN1CCN(C(=O)c2cc(F)ccc2C)CC1 (stereo not given) | -0.759 | 9.83
COCc1ncc(CN2CCC(Oc3ccccc3OC)CC2)cn1 | 0.276 | -1.31
CSCC[C@H](N)C(=O)NCc1cc2n(n1)CCCN(C1CCCCC1)C2 | -6.77 | 5.19
O=C(c1ccc(C2CCCO2)s1)N1CCS(=O)(=O)CC1 (stereo not given) | 3.74 | -6.97
CCC1=N[C@@]2(CC[C@@H]3CN(C(=O)NCc4ccccc4)C[C@@H]32)C(=O)N1 | 1.75 | 5.39
CC(C)n1ncc2c1NC(=O)CC21C(=O)Nc2c(Cl)cc(Cl)cc21 (stereo not given) | 0.842 | 1.79
N#Cc1cccnc1NCc1cccnc1N1CCC(C(N)=O)CC1 | 4.47 | -10.3
O=C1CCc2cc(C(=O)NCc3ccc(-n4cncn4)nc3)ccc2N1 | -5.04 | 3.55
Cc1cc(C)n(C2CN(Cc3noc(-c4ccccc4)n3)C2)n1 | 4.04 | -51.5
Cc1cc(N2CCN(C(=O)c3cc(Cl)c[nH]3)CC2)nc(N)n1 | 3.4 | -96.7
c1cnn(CCNCc2csc(-c3ccsc3)n2)c1 | -3.52 | -113

Compound | Percent Effect [1] [%] | Percent Effect [2] [%]
Cc1nn(C)c(C)c1C1CCCN1Cc1nc(C)c2ccccc2n1 (stereo not given) | 0.742 | 10.8
Cc1noc(C2CCC3(CCN(C(=O)c4c(C)noc4C)CC3)O2)n1 (stereo not given) | -3.06 | 16.1
Cc1ccc(S(=O)(=O)N2CCC3(CC(C(=O)NCC4CC4)=NO3)C2)cc1 (stereo not given) | 10.8 | 14.7
Cc1ncc2c(n1)CN(CC(=O)Nc1nncs1)CC2 | -3.23 | -20.4
CN(C)C1CCN(C(=O)c2ccc(Cn3ccccc3=O)o2)CC1 | 1.63 | -10.4
O=C(NCc1cnc2n1CCN(Cc1ccsc1)CC2)C1CCC1 | 3.57 | 4.16
COC(=O)c1cccn1C1CCN(Cc2ccccc2)CC1 | 0.995 | -6.65
Cn1cc(C2CCCN2Cc2csc(C(C)(C)C)n2)cn1 (stereo not given) | -4.83 | -11.7
CCn1cc(NC(=O)NCC2(N3CCOCC3)CCSC2)cn1 (stereo not given) | 1.79 | -20
CC(=O)N1CCC2(CCN(C(=O)c3ccc(Cl)c(C(F)(F)F)c3)CC2)C1 | 4.41 | 11.4
COc1ccc(C(O)CNC(=O)Nc2cc(C)nn2C)cc1 (stereo not given) | -1.41 | 26.8
Cc1nn(C)c(N2CCOCC2)c1CNCc1nccs1 | -2.7 | 28.1
CCN1CCN(CC(O)c2ccc(OC(F)(F)F)cc2)CC1 (stereo not given) | 5.22 | -5.3
O=C(NCCC1=CCCCC1)C1CCN(c2ccc3nncn3n2)CC1 | -1.42 | -16.7
CC(CN1CCOCC1)NCc1nncn1C1CCCCC1 (stereo not given) | 0.0836 | -15.5
CNc1nc(C2CCCN2C(C)=O)nc2c1CCN(CC1CC1)C2 (stereo not given) | 1.43 | -7.13
COc1ccccc1CC(=O)NCc1c(C)nc2cc(=O)[nH]n2c1C | -0.878 | 13.6
O=C1CO[C@@H]2CN(Cc3cccs3)C[C@H]2N1CC1CC1 | 12.1 | -3.56
COCCNC(=O)[C@H]1CN(Cc2scnc2C)C[C@H]2OCC[C@@H]12 | -3.26 | 0.32
CCN1CCN(S(=O)(=O)c2ncn(C)c2Cl)CC1 | -2.51 | -7.16
Cc1n[nH]c(=O)c2c(NC(=O)CN3CCCC(C(F)(F)F)C3)oc(C)c12 (stereo not given) | -2.66 | -52.6
COCCN1C[C@@H](C)[C@@]2(COCCN(C(=O)c3cnc(C)cn3)C2)C1 | -1.78 | -19.1
Cc1cnccc1N1CCCN(C(=O)CCCS(N)(=O)=O)CC1 | -1.55 | -11.6
CC(Cn1ccnc1)NC(=O)NCCNC(=O)C(C)C (stereo not given) | 1.08 | 11.8
CNS(=O)(=O)c1cccc(CNc2ccc(C(F)(F)F)nn2)c1 | -3.88 | 14.2

Compound | Percent Effect [1] [%] | Percent Effect [2] [%]
CC(C)(C)c1n[nH]c(C2CN(C(=O)c3csnn3)CCO2)n1 (stereo not given) | -2.01 | 5.88
O=S(=O)(CCN1CCOC(Cn2cccn2)C1)C(F)(F)F (stereo not given) | 8.08 | 191
CC(C)C(=O)N1CCC(c2nc(O)cc(-c3ccncc3)n2)CC1 | -2.46 | 3.51
CCC(O)CN1CCN(C(=O)c2sccc2OC)CC1 (stereo not given) | 0.995 | -39.9
CCS(=O)(=O)N1CCC2(CCC2NC(=O)c2ccn(C)c2)CC1 (stereo not given) | 1.6 | 9
COC(=O)c1cccc(C(=O)N2CCN(c3cccc(C)c3C)CC2)n1 | -1.18 | -18.6
COCCC(=O)N1CCC2(COCc3c(C)nc(NCC4CC4)nc32)C1 (stereo not given) | 1.96 | 0.582
c1cnn(CC2CN(Cc3ccc(-n4ccnc4)cc3)CCO2)c1 (stereo not given) | -1.11 | -7.92
O=c1[nH]c(CCN2CCCC(Cn3cncn3)C2)nc2ccccc12 (stereo not given) | -3.23 | -25.8
CC(C)c1nnc2n1CCN(C(=O)c1ccc3cc[nH]c3c1)C2 | -2.98 | 3.97
Cc1ccc(C(=O)NC2CCN(Cc3noc(CC(C)C)n3)CC2)s1 | 7.55 | -63.2
CCC(O)CN1CCN(C(=O)c2ccnc(N(C)C)c2)CC1 (stereo not given) | -4.29 | -17.1
O=C(C1CCC1)N1CCN(Cc2ccsc2)[C@H]2CS(=O)(=O)C[C@H]21 | -4.67 | -39.6
O=C(NCc1cccnc1)C1CC(=O)N(CC2CC2)C1 (stereo not given) | -3.29 | -8.28
CN(C)C(=O)N1CCn2nc(CNC(=O)CCC(F)(F)F)cc2C1 | 2.12 | -7.2
Cn1cc(NC(=O)N2CCC(c3ccccc3)CC2)ccc1=O | 55 | 21.8
O=C(NCc1ccccc1CN1CCC(O)CC1)Nc1cccnc1 | 1.28 | -12.1
O=C(c1cc(COc2ccc3c(c2)OCO3)[nH]n1)N1CCOCC1 | -0.0228 | -36.8
Cc1nn(C)c(Cl)c1C1CCCN1CCc1ccccn1 (stereo not given) | 1.79 | -0.4
Cc1ccc(CN2CCn3cc(CN(C)Cc4ccco4)nc3C2)o1 | 1.01 | -24.1
CC(C(=O)Nc1ccc(N2CCCC2)nc1)n1ccnc1 (stereo not given) | 1.62 | -37.2
Cc1nn(C)c(C)c1C1CCCN1C(=O)CCc1cscn1 (stereo not given) | -2.02 | 20.4
Cc1cccnc1NC(=O)C(C)Cn1nc(C(F)(F)F)cc1C (stereo not given) | -2.9 | -1.69
CN(Cc1ccccc1)C1COC2(CCN(Cc3nccs3)CC2)C1 (stereo not given) | -2.36 | -24.7
O=S(=O)(N1CCCCC1)N1CCc2nc(C3CCNCC3)ncc2C1 | -1.74 | 13.4
